Our source for the inhibition values is ChEMBL document CHEMBL1961873, “Compounds: GSK PKIS; Assays: Nanosyn kinase panel” (2012).

For test [1], the target named is T1, Serine/threonine-protein kinase D2 (Homo sapiens) (UniProt Q9BZL6).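 Also: mean value of PRKD2 inhibition, from the GSK PKIS screening panel.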
T1 sequence (whole entry): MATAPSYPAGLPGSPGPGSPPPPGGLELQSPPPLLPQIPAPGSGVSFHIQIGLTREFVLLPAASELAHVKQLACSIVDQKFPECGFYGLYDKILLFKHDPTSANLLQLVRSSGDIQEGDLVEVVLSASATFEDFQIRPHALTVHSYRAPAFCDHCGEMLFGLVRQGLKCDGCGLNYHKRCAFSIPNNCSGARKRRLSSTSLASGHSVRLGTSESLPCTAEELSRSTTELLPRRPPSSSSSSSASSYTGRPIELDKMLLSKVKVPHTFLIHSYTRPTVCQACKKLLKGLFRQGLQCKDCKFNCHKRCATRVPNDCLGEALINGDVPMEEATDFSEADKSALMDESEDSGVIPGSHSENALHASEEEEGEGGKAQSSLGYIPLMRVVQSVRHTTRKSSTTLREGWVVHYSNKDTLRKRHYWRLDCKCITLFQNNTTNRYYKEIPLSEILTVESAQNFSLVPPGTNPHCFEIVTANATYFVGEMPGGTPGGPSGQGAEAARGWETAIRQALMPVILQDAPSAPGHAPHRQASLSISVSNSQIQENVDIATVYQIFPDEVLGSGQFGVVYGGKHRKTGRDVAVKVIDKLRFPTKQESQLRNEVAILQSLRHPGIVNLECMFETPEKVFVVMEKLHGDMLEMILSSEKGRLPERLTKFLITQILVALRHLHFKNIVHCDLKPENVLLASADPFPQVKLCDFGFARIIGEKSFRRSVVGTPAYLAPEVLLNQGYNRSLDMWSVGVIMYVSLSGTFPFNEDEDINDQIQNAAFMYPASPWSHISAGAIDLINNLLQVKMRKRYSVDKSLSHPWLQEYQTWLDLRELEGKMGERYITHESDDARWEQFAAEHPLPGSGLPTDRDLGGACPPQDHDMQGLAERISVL
To be noted: at 1 µM.

Test [2] deals with T2, Serine/threonine-protein kinase D3 (Homo sapiens) (UniProt O94806).
T2 sequence (whole entry): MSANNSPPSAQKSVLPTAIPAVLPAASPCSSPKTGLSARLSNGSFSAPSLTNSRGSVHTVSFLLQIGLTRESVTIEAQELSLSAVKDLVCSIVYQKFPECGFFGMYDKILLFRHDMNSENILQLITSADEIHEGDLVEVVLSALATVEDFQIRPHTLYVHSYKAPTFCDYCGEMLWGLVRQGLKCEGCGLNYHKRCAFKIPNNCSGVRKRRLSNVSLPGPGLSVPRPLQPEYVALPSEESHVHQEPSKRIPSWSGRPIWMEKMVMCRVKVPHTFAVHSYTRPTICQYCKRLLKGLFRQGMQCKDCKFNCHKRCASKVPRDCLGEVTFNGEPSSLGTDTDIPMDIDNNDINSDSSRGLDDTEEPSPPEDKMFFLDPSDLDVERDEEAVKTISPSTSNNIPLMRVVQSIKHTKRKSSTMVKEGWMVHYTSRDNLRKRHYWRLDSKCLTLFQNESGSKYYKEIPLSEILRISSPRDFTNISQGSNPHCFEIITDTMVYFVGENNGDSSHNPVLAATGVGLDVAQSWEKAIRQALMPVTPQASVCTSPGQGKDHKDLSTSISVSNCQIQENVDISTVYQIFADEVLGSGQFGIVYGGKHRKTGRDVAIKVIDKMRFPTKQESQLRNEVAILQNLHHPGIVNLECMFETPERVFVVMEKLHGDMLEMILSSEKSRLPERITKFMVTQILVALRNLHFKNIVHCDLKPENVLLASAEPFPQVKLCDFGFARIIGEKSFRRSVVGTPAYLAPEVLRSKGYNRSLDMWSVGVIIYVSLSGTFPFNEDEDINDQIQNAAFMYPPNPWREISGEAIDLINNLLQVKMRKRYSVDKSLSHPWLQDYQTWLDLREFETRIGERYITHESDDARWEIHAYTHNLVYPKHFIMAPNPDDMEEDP
To be noted: at 0.1 µM.

The target in test [3] is T2, Serine/threonine-protein kinase D3 (Homo sapiens). To be noted: at 1 µM.
For test [4], the target named is T3, cGMP-dependent protein kinase 1 (Homo sapiens) (UniProt Q13976).
T3 sequence (whole entry): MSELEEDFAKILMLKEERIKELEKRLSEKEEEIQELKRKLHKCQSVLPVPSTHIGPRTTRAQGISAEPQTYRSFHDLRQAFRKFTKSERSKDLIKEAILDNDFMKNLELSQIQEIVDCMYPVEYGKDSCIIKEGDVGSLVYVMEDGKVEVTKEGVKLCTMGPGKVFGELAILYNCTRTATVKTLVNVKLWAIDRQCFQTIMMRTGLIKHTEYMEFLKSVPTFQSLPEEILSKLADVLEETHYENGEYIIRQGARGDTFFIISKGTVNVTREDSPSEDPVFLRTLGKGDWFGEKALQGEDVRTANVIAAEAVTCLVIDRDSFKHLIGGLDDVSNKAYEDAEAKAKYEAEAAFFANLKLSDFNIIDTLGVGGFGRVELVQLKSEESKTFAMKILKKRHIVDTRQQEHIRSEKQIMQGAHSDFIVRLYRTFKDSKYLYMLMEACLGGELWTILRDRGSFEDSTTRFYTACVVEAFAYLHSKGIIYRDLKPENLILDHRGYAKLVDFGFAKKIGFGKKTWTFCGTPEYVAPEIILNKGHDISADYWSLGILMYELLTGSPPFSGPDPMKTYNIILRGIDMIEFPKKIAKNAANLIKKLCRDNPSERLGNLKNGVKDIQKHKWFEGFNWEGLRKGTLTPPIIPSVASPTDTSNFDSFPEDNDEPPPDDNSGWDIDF
Particulars: at 0.1 µM.

In test [5] the target is T3, cGMP-dependent protein kinase 1 (Homo sapiens). Particulars: at 1 µM.
The target in test [6] is T4, cGMP-dependent protein kinase 2 (Homo sapiens) (UniProt Q13237).
T4 sequence (whole entry): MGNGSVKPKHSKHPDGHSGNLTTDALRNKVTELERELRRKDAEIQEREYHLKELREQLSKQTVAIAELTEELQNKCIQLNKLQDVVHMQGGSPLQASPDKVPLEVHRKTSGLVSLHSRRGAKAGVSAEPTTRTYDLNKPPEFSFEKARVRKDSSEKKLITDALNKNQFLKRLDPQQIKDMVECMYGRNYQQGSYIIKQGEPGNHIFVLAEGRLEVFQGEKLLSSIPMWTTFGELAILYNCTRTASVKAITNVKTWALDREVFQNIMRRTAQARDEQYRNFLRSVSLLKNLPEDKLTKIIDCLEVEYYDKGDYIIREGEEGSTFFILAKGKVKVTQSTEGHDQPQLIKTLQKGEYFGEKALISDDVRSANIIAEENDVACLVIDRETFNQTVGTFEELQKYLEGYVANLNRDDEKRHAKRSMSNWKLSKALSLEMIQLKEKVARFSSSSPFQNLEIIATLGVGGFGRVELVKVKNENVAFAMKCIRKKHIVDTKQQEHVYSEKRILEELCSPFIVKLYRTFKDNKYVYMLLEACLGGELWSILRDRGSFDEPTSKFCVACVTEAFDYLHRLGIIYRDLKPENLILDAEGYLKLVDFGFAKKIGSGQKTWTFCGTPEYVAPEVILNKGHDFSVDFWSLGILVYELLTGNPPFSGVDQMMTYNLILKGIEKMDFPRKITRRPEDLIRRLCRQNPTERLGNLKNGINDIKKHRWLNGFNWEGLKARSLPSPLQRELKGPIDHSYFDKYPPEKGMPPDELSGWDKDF
Particulars: at 0.1 µM.

Test [7] has as its target T4, cGMP-dependent protein kinase 2 (Homo sapiens). To be noted: at 1 µM.
The target in test [8] is T5, cAMP-dependent protein kinase catalytic subunit PRKX (Homo sapiens) (UniProt P51817).
T5 sequence (whole entry): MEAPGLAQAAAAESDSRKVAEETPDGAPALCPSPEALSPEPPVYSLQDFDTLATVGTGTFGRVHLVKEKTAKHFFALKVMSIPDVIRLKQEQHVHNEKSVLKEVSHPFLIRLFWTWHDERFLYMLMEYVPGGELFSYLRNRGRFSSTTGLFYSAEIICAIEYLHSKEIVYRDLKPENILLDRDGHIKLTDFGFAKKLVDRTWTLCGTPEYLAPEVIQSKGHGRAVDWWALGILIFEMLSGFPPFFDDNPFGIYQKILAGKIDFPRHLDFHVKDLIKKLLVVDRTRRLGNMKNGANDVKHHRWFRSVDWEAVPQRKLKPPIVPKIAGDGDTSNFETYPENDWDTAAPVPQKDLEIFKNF
To be noted: at 0.1 µM.

The target of test [9] is T5, cAMP-dependent protein kinase catalytic subunit PRKX (Homo sapiens). To be noted: at 1 µM.
In test [10] the target is Rho-associated protein kinase 1 (Homo sapiens) (UniProt Q13464). To be noted: at 0.1 µM.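 Also: values are mean percent inhibition of ROCK1.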
Sequence of Rho-associated protein kinase 1 (Homo sapiens) (Q13464 2-1354 limits assumed): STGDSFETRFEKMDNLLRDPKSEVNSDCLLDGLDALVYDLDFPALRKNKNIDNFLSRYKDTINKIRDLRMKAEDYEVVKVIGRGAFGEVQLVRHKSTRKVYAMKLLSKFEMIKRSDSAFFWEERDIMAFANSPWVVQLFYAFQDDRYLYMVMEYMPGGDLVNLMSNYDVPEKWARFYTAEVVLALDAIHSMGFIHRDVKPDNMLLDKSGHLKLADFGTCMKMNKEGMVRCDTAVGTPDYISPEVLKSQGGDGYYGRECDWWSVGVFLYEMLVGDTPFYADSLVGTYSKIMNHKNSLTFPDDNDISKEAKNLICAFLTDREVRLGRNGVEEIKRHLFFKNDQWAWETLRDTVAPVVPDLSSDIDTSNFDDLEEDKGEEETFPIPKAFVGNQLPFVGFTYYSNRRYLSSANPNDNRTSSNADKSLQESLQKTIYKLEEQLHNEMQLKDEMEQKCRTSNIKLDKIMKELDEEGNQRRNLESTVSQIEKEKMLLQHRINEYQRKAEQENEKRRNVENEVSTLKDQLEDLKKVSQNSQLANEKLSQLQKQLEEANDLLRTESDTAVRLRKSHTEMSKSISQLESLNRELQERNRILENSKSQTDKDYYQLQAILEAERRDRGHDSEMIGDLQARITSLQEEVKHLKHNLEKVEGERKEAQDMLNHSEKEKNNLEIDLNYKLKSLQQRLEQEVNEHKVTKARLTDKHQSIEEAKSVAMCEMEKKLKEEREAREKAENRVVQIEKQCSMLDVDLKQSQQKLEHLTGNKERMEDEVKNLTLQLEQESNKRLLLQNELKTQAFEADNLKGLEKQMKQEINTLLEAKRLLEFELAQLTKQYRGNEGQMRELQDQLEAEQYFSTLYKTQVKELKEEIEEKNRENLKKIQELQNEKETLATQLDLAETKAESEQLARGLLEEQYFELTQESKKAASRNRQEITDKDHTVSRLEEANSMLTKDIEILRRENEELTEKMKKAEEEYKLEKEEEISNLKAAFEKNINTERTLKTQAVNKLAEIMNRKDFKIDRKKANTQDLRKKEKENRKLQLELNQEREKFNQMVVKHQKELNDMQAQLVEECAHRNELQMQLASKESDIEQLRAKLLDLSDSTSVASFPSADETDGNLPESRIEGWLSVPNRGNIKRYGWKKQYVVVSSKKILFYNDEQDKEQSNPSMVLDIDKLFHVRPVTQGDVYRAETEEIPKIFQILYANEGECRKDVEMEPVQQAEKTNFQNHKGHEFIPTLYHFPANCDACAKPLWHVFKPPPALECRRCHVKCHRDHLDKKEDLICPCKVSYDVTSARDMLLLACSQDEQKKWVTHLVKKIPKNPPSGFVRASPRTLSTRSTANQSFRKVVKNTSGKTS

For `NS(=O)(=O)c1ccc(N/N=C2\C(=O)Nc3ccc(Cl)cc32)cc1`, the inhibition is 5.28% in test [1]; 3.58% in test [2]; 5.68% in [3]; 2.65% in [4]; 6.01% in [5]; 3.85% in test [6]. Moreover, the inhibition in test [7] was determined as 5.8%; in [8] it was 4.2%; in [9] it was 7.86%; in test [10] it was 0.31%.
Turning to `COc1cc(Nc2nccc(-c3cnn4ncccc34)n2)cc(OC)c1`, the inhibition was 15.9% in test [1]; -0.68% in test [2]; 19.6% in [3]; 12.2% in test [4]; 57.2% in test [5]; 3.45% in [6]. Further, the inhibition was 24.4% in test [7], 0.67% in [8], 0.29% in test [9] and 0.75% in [10].
For `COc1cc(/C=N/Nc2ncnc3c2cnn3C(C)C)ccc1O`, the inhibition in test [1] came out at 1.41%; in test [2], 1.37%; in test [3] it was 1.6%; in test [4], 3.26%; in test [5], 3.14%; in test [6] it was 0.71%. Further, the inhibition in [7] was 2.16%; in [8], 0.57%; in test [9], 0.81%; in test [10], 0.31%.
Regarding `NS(=O)(=O)c1cccc(-c2cc3ccncc3cc2OCc2ccccc2)c1`, the inhibition in test [1] turned out to be 5.47%; in test [2], 6.19%; in test [3], 6.3%; in [4], 3.6%; in [5], 4.53%; in [6] it was 2.72%. Further, the inhibition in test [7] came out at 5.57%; in [8], 1.93%; in [9], 0.54%; in test [10], 0.94%.
`COC(=O)c1ccc2c(c1)C(=Cc1cc(Br)c(O)c(Br)c1)C(=O)N2`: the inhibition in test [1] amounted to 3.79%; in test [2], 4.47%; in test [3], 5.87%; in test [4], 2.45%; in test [5], 5.8%; in test [6], 1.59%. The inhibition was 6.29% in test [7], 1.47% in test [8], 1.86% in test [9] and 2.01% in test [10].
Turning to `O=C1Nc2ccc(-c3cccnc3)cc2C1=Cc1cc(Br)c(O)c(Br)c1`, the inhibition in [1] came out at 4.38%; in [2] it was 4.62%; in [3], 5.23%; in [4], 4.28%; in [5], 11%; in test [6], 2.46%. In addition, the inhibition in [7] was 4.63%; in test [8], 1.55%; in test [9], -0.22%; in test [10], 1.68%.
On to `CCn1c(-c2nonc2N)nc2c(C#CC(C)(C)O)nc(OCCNC)cc21`, for which the inhibition in test [1] worked out at 7.32%; in [2], 4.82%; in test [3], 9.81%; in [4] it was 9.59%; in test [5], 44.8%; in [6], 39.3%. In addition, the inhibition in [7] came out at 70.9%; in test [8] it was 21.5%; in test [9], 65.9%; in [10], 3.08%.
Turning to `CN(C)c1cc2c(Nc3ccc4c(cnn4Cc4ccccc4)c3)ncnc2cn1`, the inhibition in [1] was 4.01%; in test [2] it was 3.24%; in test [3], 4.21%; in test [4], 0.2%; in test [5] it was 4.15%; in test [6], 2.57%. In addition, the inhibition was 2.77% in test [7], 1.48% in test [8], 0.84% in [9] and 0.25% in test [10].

Broadly, the inhibition is the drop in the measured response relative to a control, in per cent.
